Bioassay records from PubChem.
VACV Venus inh: qHTS for Stage-Specific Inhibitors of Vaccinia Orthopoxvirus: Venus Reporter Primary qHTS; Vaccinia virus Venus reporter expression, fluorescence; Potency, µM (highest dose often 36.5 µM), actives largely listed as inhibitors; actives 0.46% (n = 330,000); AID 720580, 2013; calls by dose curve; tested in A549 cells; also: nearly all actives have a fitted effect of over 30% in size
FMDV antiviral: High Throughput Screening for Foot and Mouth Disease Virus Antivirals | FMDV antiviral cell-based qHTS | Potency, µM (series often up to 57.9 µM), hits mostly inhibitors | actives 1.2% (n = 410,000) | AID 1159524, 2015; calls by dose curve; tested in HEK293T cells; also: read-out not given here; nearly all actives have a fitted effect of over 45% in size
VACV mCherry inh: qHTS for Stage-Specific Inhibitors of Vaccinia Orthopoxvirus: mCherry Reporter Primary qHTS | AID 720579, 2013 | actives 0.63% (n = 310,000) | Vaccinia virus mCherry reporter infection, fluorescence | Potency, µM (doses to about 36.5 µM), hits mostly inhibitors; calls by dose curve; tested in A549 cells; also: nearly all actives have a fitted effect of over 35% in size
HCV inhibitor: qHTS Assay for Inhibitors of Hepatitis C Virus (HCV); actives 3.4% (n = 340,000); AID 651820, 2012; Huh7.5.1 HCVcc-Cre infection, luciferase reporter, 44 h; Potency, µM (doses to about 41.8 µM), actives largely listed as inhibitors
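Antiviral activity was scored by luciferase reporter output from cells infected with HCVcc-Cre (~0.5 moi) in presence of compound, 44 h infection period, cells seeded 1,000/well 4 h prior.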
FBPA Giardia inh: qHTS Assay for Inhibitors of Fructose-1,6-bisphosphate Aldolase from Giardia Lamblia | Potency, µM (titrated, usually from 59.6 µM), most hits filed as inhibitors | actives 0.71% (n = 290,000) | A8B2U2 | purified Giardia FBPA; also: nearly all actives have a fitted effect of over 55% in size
Target sequence (A8B2U2 whole entry, looked up): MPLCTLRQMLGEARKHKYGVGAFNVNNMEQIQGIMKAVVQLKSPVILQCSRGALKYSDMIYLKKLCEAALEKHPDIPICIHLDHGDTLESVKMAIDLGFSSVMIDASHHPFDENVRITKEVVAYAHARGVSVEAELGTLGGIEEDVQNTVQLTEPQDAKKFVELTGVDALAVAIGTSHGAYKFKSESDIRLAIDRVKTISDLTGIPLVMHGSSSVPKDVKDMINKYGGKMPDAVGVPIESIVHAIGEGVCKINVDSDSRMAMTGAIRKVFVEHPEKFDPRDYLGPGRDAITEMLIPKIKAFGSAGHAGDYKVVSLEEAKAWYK
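40 nM FBPA preincubated 10 min at RT with compound (up to 57.5 uM final), then substrate plus GAPDH/TPI/NAD/arsenate coupling and diaphorase/resazurin added. Fluorescence read after 20 min at RT, 525/598 nm.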
HCMV antiviral: qHTS Assay for inhibitors of the human cytomegalovirus (HCMV) | HFF cells, HCMV-luciferase reporter, 72 h; stronger effect = lower value | activity change, negative = inhibition, % at 57.5 µM | actives 4.5% (n = 410,000) | AID 1259415, 2018; in the data active = activity change below about -60%; inconclusive = no clear call, values can overlap the other calls; inactive = above about -39%
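Human foreskin fibroblasts infected with luciferase-reporter HCMV at MOI 1 PFU/cell, compounds at two doses. Luciferase measured 72 h post infection; normalized to buffer-only basal and Salinomycin (10uM) controls.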
Hits are given with their value; - = inactive; ? = inconclusive; . = not tested or not shown; [ ] = dose if it differs, or a comment. Hits are enriched below; roughly 7.5% of the tested compounds scored in any of these assays. Unless noted, calls follow the shape of the dose curve; as a rule, active = well fitted curve in the direction sought with a large enough effect; inconclusive = small, poorly fitted or top-dose-only effect, or another doubt; inactive = no such curve, though single readings can be large; an effect the other way counts as inactive or inconclusive.

SMILES | VACV Venus inh | FMDV antiviral | VACV mCherry inh | HCV inhibitor | FBPA Giardia inh | HCMV antiviral
CC1(C)Cc2c(c(-c3ccco3)nc3sc4c(NCCCO)ncnc4c23)CO1 | . | ? | . | ? | - | -65.3
C[C@@H]1CN([C@@H](C)CO)C(=O)c2cc(Br)cnc2O[C@H]1CN(C)C(=O)Nc1ccccc1 | - | ? | - | . | . | -
COCCN1CCn2c(nc3cc(NC(=O)c4cccs4)ccc32)C1 | - | . | - | - | - | -
COc1cc2c3nnc(-c4ccc(F)cc4)c-3cn(Cc3ccccc3F)c2cc1OC | ? | ? | - | ? | - | -89
CC(=O)OC[C@@H]1O[C@@H](O/N=C2/C[C@@H](O)[C@@H](O)[C@@H]3[C@@H]4C(=O)N(Cc5ccc6c(c5)OCO6)C(=O)[C@H]4CC[C@@H]23)[C@H](OC(C)=O)[C@H](OC(C)=O)[C@@H]1OC(C)=O | . | . | . | . | -[12.9 µM] | .
CCOc1ccc(NC(=O)c2ccc3c(SCC(=O)O)c4c(nc3c2)CCC4)cc1 | - | - | - | . | . | -
CC1CCCN(C(=O)CN2C(=O)NC(C)(c3ccc4ccccc4c3)C2=O)C1 (stereo not given) | - | - | - | - | . | -
O=C(CCC(=O)N1CCSc2ccccc21)NCc1ccc(Cl)cc1 | - | - | - | - | - | -
CC(=O)N1CCN2C(=O)C1CCCC(=O)c1cc(C(C)C)ccc12 (stereo not given) | - | - | . | - | - | -67
CC(C)c1ccc(NC(=O)c2ccc(NS(C)(=O)=O)cc2)cc1 | - | - | - | 6.3µM | - | -
CN(C)c1ccc(/C=C2\C=Cc3ccccc32)cc1Cl | - | . | - | . | . | .
CN(CC(=O)Nc1cccc(F)c1)CC(=O)Nc1ccccc1[N+](=O)[O-] | - | ? | - | ? | ? | -87
O=[N+]([O-])c1ccc(-n2nnnc2-c2ccccc2)cc1 | . | - | . | - | - | -
Cc1cc(CSc2ccccc2)ccc1NC(=O)c1ccc(CN2CCOCC2)cc1 | - | 12.6µM | - | ? | - | -77.5
CC(C)CC(=O)Nc1ccc2c(c1)oc1ccccc12 | ? | - | - | 22µM | - | -
COCCCn1c(=N)c(C(N)=S)cc2c(=O)n3cccc(C)c3nc21 | - | - | - | ? | . | ?
CCC(C)C(=O)O[C@@H]1[C@H](OC(C)=O)c2c(ccc3ccc(=O)oc23)OC1(C)C (stereo not given in full) | . | . | . | . | . | -
CCCN(CCC)C(=O)Cn1c(=O)n(-c2ccc(Cl)c(Cl)c2)c(=O)c2c(C)c(C(=O)N(C)C)sc21 | - | - | - | . | . | -
COc1ccc(-n2cc(-c3ccccc3)[n+]3c2CCCCC3)cc1 | - | ? | - | ? | - | -89.7
Cc1cccc(/C=N/Nc2ccc3ccccc3n2)c1 | - | 6.3µM | ? | ? | - | -
COc1ccc(NC(=O)c2cccs2)cc1C(=O)N1CCN(c2ccccc2)CC1 | ? | - | - | - | . | -
CCC(CO)Oc1cc(NCc2ccc(C)c(C)c2)c2ncn(C(C)C)c2c1 (stereo not given) | ? | - | - | ? | . | -
CCc1nn(C(C)C(=O)NCCN2CCCCCC2)c(=O)c2cc3occc3n12 (stereo not given) | - | - | - | ? | - | -
COc1ccc(C(=O)NC(C(=O)N2CCN(C/C=C/c3ccccc3)CC2)C(C)C)cc1 (stereo not given) | - | ? | - | . | . | -
COc1cc(-c2cnc3c(NC=O)cc(-c4cccc(C(F)(F)F)c4)cn23)cc(OC)c1OC | ? | 20µM | ? | . | . | -67
SMILES | VACV Venus inh | FMDV antiviral | VACV mCherry inh | HCV inhibitor | FBPA Giardia inh | HCMV antiviral
CC(C)(C)OC(=O)NNC1CC(=O)N(c2ccccc2F)C1=O (stereo not given) | - | - | - | - | - | -71
COc1ccc(C(=O)NCC(C)(C)N2CCOCC2)cc1S(=O)(=O)NCc1ccc(Cl)cc1 | . | - | . | ? | . | -67
Cc1cccc(CC(=O)NCc2nc3cccnc3n2Cc2ccc(F)cc2)c1 | - | - | - | . | . | -63
Cc1ccc2nc3c(cc(C(N)=S)c(=N)n3CCCOC(C)C)c(=O)n2c1 | . | - | . | 25µM | ? | -
COc1cc2c3nnc(-c4ccccc4)c-3cn(Cc3ccccc3F)c2cc1OC | - | - | - | ? | - | -97
Cc1cccc(Cn2c(SCc3ccc(C(=O)NC4CCCCC4)cc3)nc3cccnc32)c1 | - | ? | ? | . | . | -83
CC1(C)Cc2c(sc(N)c2C#N)C(C)(C)N1 | . | - | . | - | ? | -
COc1cc(/C=C2\CC/C(=C\c3cc(OC)c(O)c(OC)c3)C2=O)cc(OC)c1O | - | 22µM | - | ? | 1.6µM | -98
Cc1noc(C)c1COc1ccc(C(=O)N2CCN(S(=O)(=O)c3ccc(F)cc3)CC2)cc1 | - | - | - | - | . | -
CC(=NNC(=S)N1CC2CCC(CC2)C1)c1cccc(C)n1 | ? | - | 4µM | ? | . | -83
Oc1cc(-c2nc3ccccc3s2)cc2c1OCCN(Cc1cccn1-c1nccs1)C2 | - | - | - | . | . | .
CN(Cc1ccccc1)C(=O)CCSc1nc(-c2ccc3c(c2)OCO3)cc(C(F)(F)F)n1 | - | - | - | 10µM | - | -
CC(C)C(C(=O)Nc1ccccc1F)N1C(=O)c2ccccc2C1=O (stereo not given) | - | - | - | - | . | -
COCC(C)n1c(C)cc(C(=O)COC(=O)c2cnc(Cl)c(Cl)c2)c1C (stereo not given) | . | - | . | ? | . | -
COc1ccc(-c2cc(CNc3nc(NC(C)C)nc4cc(-c5ccccc5)sc34)on2)cc1 | ? | - | ? | . | . | -99
CC(C)n1cnc2c(N(C)c3ccccc3)nc(N(CCN(C)C)Cc3ccccc3)nc21 | 13µM | ? | ? | ? | - | -
COc1cccc(C(C)NC(=O)Cc2cccs2)c1 (stereo not given) | - | - | - | - | - | -
CC(C)C(NC(=O)c1ccccc1)C(=O)OCc1cc([N+](=O)[O-])cc2c1OCOC2 (stereo not given) | - | - | - | ? | - | -
COc1cccc(-c2cnc3c(NC=O)cc(-c4ccc(O)c(OC)c4)cn23)c1 | - | - | - | . | . | -
C[C@]12CCC(=O)C[C@@H]1CC[C@@H]1[C@@H]2CC[C@]2(C)[C@@H](O)CC[C@@H]12 | - | ? | - | - | . | -61
COc1cc(/C=C2/CCc3ccccc3C2=O)cc(OC)c1OC | ? | ? | ? | ? | - | ?
O=C(CCCN1C(=O)/C(=C\c2cccs2)SC1=S)Nc1cccc(C(=O)O)c1 | - | - | - | - | - | ?
